This is an account of results in PubChem BioAssay (NCATS).

Assay [1] in a line: qHTS profiling for inhibitors of Plasmodium falciparum (3D7) proliferation (AID 743322).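 Note: infected erythrocytes exposed to compound for 72 h before lysis; 100% = DMSO vehicle wells and 0% = 0.29 µM artemisinin.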 As to conditions: P. falciparum 3D7 proliferation; at 28.7 µM (top of the series). The essentials: (§1)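 Erythrocytes infected with P. falciparum (0.3% parasitemia, 2.5% hematocrit) incubated with compounds 72 h at 37 C, 5% CO2. Lysis with saponin/Triton buffer containing SYBR Green I, overnight at room temperature in the dark; DNA fluorescence (485/535 nm) normalised to 0.29 uM artemisinin and DMSO.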

Assay [2] in a line: qHTS profiling for inhibitors of Plasmodium falciparum (DD2) proliferation (AID 743323). As to conditions: lower = more inhibition; at 28.7 µM (top of the series). The essentials:
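SYBR Green fluorescence (ex 485, em 535 nm) of lysed cultures gives parasite DNA content; wells normalized to artemisinin (0.29 uM) and DMSO controls. Infected red cells: 0.3% parasitemia, 2.5% hematocrit, 72 h, 37 C.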

Assay [3] is described as follows: qHTS profiling for inhibitors of Plasmodium falciparum (HB3) proliferation (AID 743324).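 Note: 100% = DMSO vehicle wells and 0% = artemisinin-treated control wells.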 The conditions noted are these: Plasmodium falciparum HB3 blood-stage proliferation; at 28.7 µM (top of the series). Put shortly:
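P. falciparum HB3 grown in erythrocytes (0.3% parasitemia, 2.5% hematocrit final) with compound for 72 h at 37 C, 5% CO2. Parasite DNA detected by SYBR Green after saponin/triton lysis overnight; normalized to 0.29 uM artemisinin and DMSO.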
In general terms: Quantitative high-throughput screening tests each substance at several concentrations.

A short description of assay [4]: qHTS profiling of the MIPE4 collection as inhibitors of Plasmodium falciparum (3D7) proliferation (AID 743344).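 Note: scaled between DMSO vehicle wells and 0.29 µM artemisinin as full inhibition.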 As to conditions: P. falciparum 3D7 in erythrocytes, SYBR Green DNA fluorescence, 72 h; at 28.5 µM (top of the series) unless noted. Put shortly:
as §1

The nature of assay [5]: qHTS profiling of the MIPE4 collection as inhibitors of Plasmodium falciparum (DD2) proliferation (AID 743345). The conditions noted are these: P. falciparum Dd2 in erythrocytes, SYBR Green DNA, 72 h; at 28.5 µM (top of the series) unless noted. The essentials:
as §1

Assay [6] can be described thus: qHTS profiling of the MIPE4 collection as inhibitors of Plasmodium falciparum (DD2) proliferation (Rep 2) (AID 743346). The conditions noted are these: P. falciparum Dd2 in erythrocytes, SYBR Green DNA, 72 h; at 28.5 µM (top of the series) unless noted. The essentials:
as §1

Assay [7] can be described thus: qHTS profiling of the MIPE4 collection as inhibitors of Plasmodium falciparum (HB3) proliferation (AID 743347).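 Note: plate controls were DMSO vehicle wells for no effect and artemisinin wells for full effect.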 The conditions noted are these: P. falciparum HB3 in erythrocytes, SYBR Green DNA, 72 h; at 28.5 µM (top of the series) unless noted. Put shortly: as §1
The nature of assay [8]: High-throughput drug toxicity screening in the BPDCN cell line Gen2.2 (AID 1224824).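 Note: cells exposed to compounds for 48 h before reading.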 The conditions noted are these: Gen2.2 BPDCN cells; at 45.8 µM (top of the series) unless noted. The essentials: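 Gen2.2 cells (500/well) in phenol red-free RPMI with 10% FBS were exposed to compounds for 48 h at 37 °C, 5% CO2. Viability was read by CellTiter-Glo luminescence and normalized to DMSO (100%) and 9.2 uM bortezomib (0%).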

A short description of assay [9]: High-throughput drug toxicity screening in the BPDCN cell line Cal-1 (AID 1224825). The conditions noted are these: Cal-1 BPDCN cell viability, qHTS; at 45.8 µM (top of the series) unless noted. The essentials:
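500 Cal-1 cells/well, RPMI + glutamine + 10% FBS (phenol red-free); cpd added by pin tool; 48 h, 37C, 5% CO2; CTG 15 min RT, lumi read. Normalised: DMSO 100%, bortezomib 9.2 uM 0%.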

Consider `NC(=O)c1c(OCc2c(F)cc(Br)cc2F)nsc1NC(=O)NCCCCN1CCCC1`, for which the remaining parasite growth % (stronger effect = lower value) in assay [1] was -0.239%. In addition, the activity, percent of control in assay [2] is 17.3%. The remaining proliferation (% of control), lower = more inhibition in assay [3] worked out at 2.02%. The compound further displayed a parasite growth, % of DMSO control in [4] of 47.5%. Besides, the parasite growth remaining, % of DMSO control (lower = more inhibition) in assay [5] came out at 74.6%. For the same compound, in assay [6], the parasite growth, % of control (lower = inhibition) stood at 42.1%. The compound further displayed a growth, % of control in assay [7] of 5.84%. The cell viability, % of control (lower = more cytotoxic) in assay [8] was found to be 24.4%. Moreover, the viability (% of control) in assay [9] was found to be 4.13%.
Turning to `CC(C)c1ccc(Cn2ccc3c4c(N)nc(NC5CC5)nc4ccc32)cc1`, the remaining parasite growth % (stronger effect = lower value) in assay [1] is -2.55%. Also, the activity, percent of control in [2] was -1.01%. The remaining proliferation (% of control), lower = more inhibition in assay [3] was -1.47%. The same compound registered a parasite growth, % of DMSO control in assay [4] of 4.63%. In addition, the parasite growth remaining, % of DMSO control (lower = more inhibition) in assay [5] came out at 6.19%. In assay [6], the parasite growth, % of control (lower = inhibition) was 15.1%. The compound further returned a growth, % of control in assay [7] of 3.42%. For the same compound, the cell viability, % of control (lower = more cytotoxic) in assay [8] came to 3.92%. Moreover, the viability (% of control) in assay [9] is 4.41%.
For `CCC(=C(c1ccccc1)c1ccc(OCCN(C)C)cc1)c1ccccc1`, the remaining parasite growth % (stronger effect = lower value) in assay [1] turned out to be 17.2%. Further, in assay [2], the activity, percent of control came to 5.96%. Further, in [4], the parasite growth, % of DMSO control came out at 53.1%. Moreover, the parasite growth remaining, % of DMSO control (lower = more inhibition) in [5] came to 37.8%. In assay [6], this compound gave a parasite growth, % of control (lower = inhibition) of 31%. Also, in assay [7], the growth, % of control was determined as 69.7%. Also, in assay [8], the cell viability, % of control (lower = more cytotoxic) amounted to 31.7%. Moreover, in assay [9], the viability (% of control) turned out to be 23.2%.
For `NC(=O)Nc1cc(-c2cccc(F)c2)sc1C(=O)N[C@H]1CCCNC1`, the remaining parasite growth % (stronger effect = lower value) in assay [1] is -0.937%. Also, the activity, percent of control in [2] was 5.1%. The parasite growth, % of DMSO control in [4] was found to be 7.3%. The same compound gave a parasite growth remaining, % of DMSO control (lower = more inhibition) in assay [5] of 10.6%. Further, the parasite growth, % of control (lower = inhibition) in assay [6] is 15.5%. For the same compound, in [7], the growth, % of control was found to be 6.42%. The cell viability, % of control (lower = more cytotoxic) in assay [8] worked out at 7.53%. For the same compound, the viability (% of control) in [9] came to 4.12%.
Take `COc1ccc2c(c1)CC[C@@H](CN(C)CC(=O)O)[C@H]2c1ccccc1`: the remaining parasite growth % (stronger effect = lower value) in [1] came to 101%. The activity, percent of control in assay [2] stood at 98.6%. Besides, in [4], the parasite growth, % of DMSO control was determined as 31.6%. The compound further gave a parasite growth remaining, % of DMSO control (lower = more inhibition) in assay [5] of 35.4%. In [6], this compound displayed a parasite growth, % of control (lower = inhibition) of 28.4%. For the same compound, the cell viability, % of control (lower = more cytotoxic) in assay [8] turned out to be 39.9%. Also, the viability (% of control) in [9] came to 21.4%.
`CC1(C)CCC(c2ccc(Cl)cc2)=C(CN2CCN(c3ccc(C(=O)NS(=O)(=O)c4ccc(N[C@H](CCN5CCOCC5)CSc5ccccc5)c(S(=O)(=O)C(F)(F)F)c4)cc3)CC2)C1`: in assay [1], the remaining parasite growth % (stronger effect = lower value) turned out to be 0.209%. Besides, the activity, percent of control in assay [2] was determined as 2.76%. Besides, the remaining proliferation (% of control), lower = more inhibition in assay [3] was -0.0239%. Further, the parasite growth, % of DMSO control in assay [4] was determined as 17.1%. In addition, the parasite growth remaining, % of DMSO control (lower = more inhibition) in [5] is 8.31%. The compound further had a growth, % of control in assay [7] of 9.9%. Also, the cell viability, % of control (lower = more cytotoxic) in assay [8] came out at 7.3%. Also, the viability (% of control) in [9] was 16.1%.
`CCC[C@H](NC(=O)C(C#N)=Cc1cccc(Br)n1)c1ccccc1`: the remaining parasite growth % (stronger effect = lower value) in assay [1] worked out at 26.8%. In addition, the activity, percent of control in assay [2] amounted to 23.2%. In assay [4], this compound had a parasite growth, % of DMSO control of 11.6%. In assay [5], this compound displayed a parasite growth remaining, % of DMSO control (lower = more inhibition) of 6.9%. In assay [6], this compound displayed a parasite growth, % of control (lower = inhibition) of 17.5%. The same compound returned a growth, % of control in assay [7] of 4.55%. Also, in assay [8], the cell viability, % of control (lower = more cytotoxic) came out at 15.9%. Moreover, the viability (% of control) in assay [9] worked out at 4.33%.
Consider `CC(C)CC(=O)Nc1n[nH]c2c1CN(C(=O)C1CCN(C)CC1)C2(C)C`, for which, in assay [1], the remaining parasite growth % (stronger effect = lower value) was 9.49%. For the same compound, the activity, percent of control in assay [2] amounted to 13.7%. The parasite growth, % of DMSO control in [4] was 5.43%. Also, in [5], the parasite growth remaining, % of DMSO control (lower = more inhibition) was determined as 19.3%. In [6], the parasite growth, % of control (lower = inhibition) is 34.2%. In addition, in assay [7], the growth, % of control came to 5.85%. Also, in [8], the cell viability, % of control (lower = more cytotoxic) amounted to 3.03%. The compound also came in with a viability (% of control) in assay [9] of 2.15%.
On to `COCCn1c2c([n+](Cc3cnccn3)c1C)C(=O)c1ccccc1C2=O`, for which the remaining parasite growth % (stronger effect = lower value) in assay [1] was -1.59%. Also, the activity, percent of control in [2] was -0.193%. The parasite growth, % of DMSO control in assay [4] was found to be 9.02%. Moreover, the parasite growth remaining, % of DMSO control (lower = more inhibition) in [5] is 6.3%. This compound also displayed a parasite growth, % of control (lower = inhibition) in assay [6] of 11.6%. For the same compound, in assay [7], the growth, % of control worked out at 6.61%. Moreover, the cell viability, % of control (lower = more cytotoxic) in assay [8] was found to be 9.73%. This compound also showed a viability (% of control) in assay [9] of 3.5%.
On to `CC(=O)OCC(=O)[C@@]1(O)[C@H](C)C[C@H]2[C@@H]3C=C(C)C4=Cc5c(cnn5-c5ccccc5)C[C@]4(C)[C@@H]3[C@@H](O)C[C@@]21C`, for which the remaining parasite growth % (stronger effect = lower value) in [1] was -0.774%. In assay [2], the activity, percent of control was -0.0557%. Moreover, in assay [3], the remaining proliferation (% of control), lower = more inhibition was -1.72%. Further, the parasite growth, % of DMSO control in assay [4] came out at 6.78%. Also, the parasite growth remaining, % of DMSO control (lower = more inhibition) in [5] is 6.63%. For the same compound, the parasite growth, % of control (lower = inhibition) in assay [6] amounted to 21.4%. In addition, in assay [7], the growth, % of control came out at 10.8%. In addition, the cell viability, % of control (lower = more cytotoxic) in [8] was 102%. Besides, the viability (% of control) in assay [9] was 45.8%.
